This passage reports growth results from PubChem BioAssay (NCI).

Compounds without any hit were thinned out: in the full panel of roughly 83,000, 20% have a hit.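 Growth was measured after 48 h exposure to one concentration of compound in 96-well plates. Values under 10 count as active.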 Values without a mark were called inactive. Activity calls are given as the source filed them.

Common to all, as to test: NCI-60 one-dose screen, 48 h (100 = growth as untreated, 0 = no growth, -100 = all killed)
What all share (details): 10 µM unless noted

For assay [1], the system named is SR leukemia.
Assay [2] concerns RPMI-8226 leukemia.
The subject of assay [3] is OVCAR-8 ovarian.
Assay [4] deals with OVCAR-5 ovarian.
In assay [5] the test system is OVCAR-4 ovarian.
In assay [6] the test system is SK-OV-3 ovarian.
Assay [7] has as its system IGROV1 ovarian.
Assay [8] concerns OVCAR-3 ovarian.
For assay [9], the system named is HS 578T breast.
The subject of assay [10] is NCI/ADR-RES ovarian.
Assay [11] has as its system T-47D breast.
The test system of assay [12] is BT-549 breast.
The test system of assay [13] is MDA-MB-435 melanoma.
For assay [14], the system named is SW-620 colon.
In assay [15] the test system is MCF7 breast.
Assay [16] has as its system HCT-116 colon.
The test system of assay [17] is HCC-2998 colon.
Assay [18] deals with KM12 colon.

With `COc1cc(C)cc(-c2c(-c3cc(N4CC(O)C4)nc(-c4cccnc4)n3)cnn2C)c1`, the growth in assay [1] was 88.3%; in [2], 77.7%; in [3] it was 92.7%; in [4] it was 99.9%; in [5], 88.7%; in assay [6], 118%. In addition, the growth in assay [7] was 120%; in assay [8], 101%; in assay [9] it was 80.5%; in assay [10] it was 83.1%; in [11], 62.6%; in assay [12], 89.7%. Also, the growth in assay [13] is 92%; in assay [14], 101%; in [15], 87.6%; in [16] it was 96.1%; in [17] it was 92.8%; in [18], 84.7%.
`O=C1NCCS(=O)(=O)/C1=C\C=C\c1cccc(C(F)(F)F)c1`: the growth is 6.61% (active) in [1]; -7.36% (active) in assay [2]; 20.4% in assay [3]; 48.4% in assay [4]; 53.4% in [5]; 85.8% in assay [6]. Further, the growth in assay [7] is 35.5%; in [8], 22.2%; in [9] it was 51.1%; in assay [10], -37.5% (active); in assay [11] it was 22.6%; in [12] it was 20.2%. In addition, the growth in assay [13] is 18.2%; in assay [14] it was 28.3%; in assay [15], 18.2%; in assay [16] it was -41.8% (active); in assay [17], 19.6%; in assay [18] it was 43.9%.
On to `C=C1C(=O)O[C@H]2[C@H]1CC/C(COC(=O)NCc1ccc(Cn3c(=O)sn(CCCC)c3=O)cc1)=C\CC[C@@]1(C)O[C@@H]21`, for which the growth in assay [1] is 17.2%; in [2], -15.8% (active); in [3], 65.4%; in [4], 71.9%; in assay [5], 29.2%; in assay [6] it was 107%. Also, the growth in [7] was 36.4%; in [8], -28.6% (active); in assay [9], 78.2%; in assay [10], 103%; in assay [11], 26.2%; in [12], 53.3%. Besides, the growth in [13] was 40.8%; in assay [14], -47% (active); in assay [15], 7.24% (active); in assay [16], 3.34% (active); in assay [17] it was 97.7%; in assay [18], 101%.
Turning to `O=C(NS(=O)(=O)c1ccccc1)n1cc(-c2ccncc2)c(-c2cc(O)cc(Cl)c2)n1`, the growth in assay [1] is 42.6%; in assay [2], 85.2%; in [3], 104%; in [4] it was 115%; in assay [5], 92.2%; in assay [6] it was 107%. The growth in [7] was 99.4%; in [8], 108%; in assay [9], 104%; in [10] it was 97.3%; in assay [11], 90.1%; in assay [12], 101%. Also, the growth in assay [13] was 66.6%; in [14], 123%; in assay [15], 102%; in assay [16], 91.7%; in assay [17] it was 128%; in assay [18], 99.5%.
Consider `C=CCNc1nc(O)c(/C=C2\C=Nc3ncccc32)s1`, for which the growth in [1] was -9.51% (active); in assay [2] it was 42.7%; in assay [3] it was 10.7%; in assay [4] it was 5.27% (active); in assay [5], 34.7%; in [6], -7% (active). Moreover, the growth in assay [7] is 17%; in assay [8] it was -7.02% (active); in assay [9], -15% (active); in assay [10] it was 42.1%; in assay [11], -8.68% (active); in assay [12], -29.5% (active). Further, the growth in assay [13] is 21.1%; in assay [14], 7.39% (active); in [15], 3.5% (active); in [16], 6.31% (active); in assay [17], 44.6%; in assay [18] it was 7.86% (active).
For `CCC(=C(c1ccc(OCCN(CC)CC)cc1)c1ccc(OCCN(CC)CC)cc1)c1ccc(Cl)cc1`, the growth in assay [1] is -39.7% (active); in assay [2] it was -48.5% (active); in assay [3] it was -49.8% (active); in assay [4] it was -52.8% (active); in assay [5], -38.9% (active); in [6], 55.4%. The growth in [7] was -78.6% (active); in assay [8], -72.2% (active); in assay [9], -44.3% (active); in assay [10], -33.1% (active); in [11], -55.4% (active); in [12], 61.5%. In addition, the growth is -92% (active) in assay [13]; -75.5% (active) in assay [14]; -73.3% (active) in [15]; -87.7% (active) in [16]; -91% (active) in assay [17]; -82.2% (active) in assay [18].
In the case of `CC(Cc1cccc2ccccc12)C(N)=O` (stereo not drawn), the growth in assay [1] is 101%; in assay [2], 102%; in assay [3], 108%; in assay [4], 94.9%; in [5], 107%; in assay [6], 102%. Moreover, the growth in assay [7] is 96.8%; in assay [8] it was 113%; in assay [9], 99.2%; in assay [10], 110%; in assay [11] it was 105%; in assay [12], 105%. Further, the growth in assay [13] is 98.9%; in assay [14], 108%; in [15], 93%; in assay [16], 106%; in [17] it was 106%; in assay [18], 110%.
Consider `CCOC(=O)CSc1nc2sc3c(c2c(=O)n1-c1ccccc1)CCCCC3`, for which the growth is 103% in assay [1]; 105% in [2]; 103% in assay [3]; 103% in assay [4]; 116% in assay [5]; 100% in [6]. In addition, the growth is 106% in [7]; 93.5% in assay [8]; 103% in assay [9]; 108% in assay [10]; 94.4% in assay [11]; 110% in [12]. Besides, the growth in assay [13] is 107%; in [14] it was 98.1%; in assay [15] it was 94.5%; in [16], 97.3%; in [17], 114%; in assay [18] it was 104%.
`CCOC(=O)c1c(C)nc2c(c1N)C(=O)C(=O)N2CCc1ccc(OC)c(OC)c1`: the growth is 35.9% in assay [1]; 42.7% in [2]; 77.9% in [3]; 94.9% in assay [4]; 54.8% in assay [5]; 76.6% in assay [6]. Besides, the growth was 74% in assay [7]; 61.5% in assay [8]; 89% in assay [9]; 41.9% in assay [10]; 44.6% in [11]; 64.4% in assay [12]. For the same compound, the growth is 41.4% in assay [13]; 47.8% in assay [14]; 20.3% in assay [15]; 38.7% in [16]; 93.7% in assay [17]; 58.3% in [18].
Turning to `COc1c(O[C@@H]2OC(CO)[C@H](O)[C@H](O)C2O)cc2oc3cc(O)c(CC=C(C)C)c(O)c3c(=O)c2c1CC=C(C)C` (stereo partly drawn), the growth in [1] was 102%; in assay [2], 96.4%; in assay [3], 87.3%; in assay [4], 108%; in assay [5], 115%; in assay [6], 97.7%. Moreover, the growth in [7] was 91%; in assay [8], 99.7%; in [9], 96.2%; in [10], 101%; in [11], 70.8%; in assay [12] it was 102%. In addition, the growth in assay [13] is 94.3%; in assay [14] it was 104%; in assay [15] it was 92.8%; in [16], 88.8%; in [17], 95.9%; in assay [18], 106%.
On to `Cc1ccc(C2(C)NC(=O)N(CC(=O)Nc3cccc(C)c3)C2=O)cc1` (stereo not drawn), for which the growth in [1] is -22.7% (active); in assay [2] it was 67.8%; in assay [3], 105%; in assay [4] it was 97.1%; in [5], 99.3%; in [6] it was 97.6%. Also, the growth was 105% in assay [7]; 111% in assay [8]; 102% in assay [9]; 94.8% in assay [10]; 94.4% in [11]; 90.9% in assay [12]. The growth was 108% in [13]; 106% in assay [14]; 91.2% in assay [15]; 96.1% in [16]; 102% in assay [17]; 96.6% in [18].
As to `COc1cc(C2CC(c3cccc(Nc4ccncc4)c3)=Nc3c(N)ncnc3N2)cc(OC)c1OC` (stereo not drawn), the growth in assay [1] was 30.1%; in [2], 71.8%; in assay [3] it was 93.6%; in [4], 111%; in assay [5] it was 84.1%; in assay [6], 88.3%. Moreover, the growth in [7] was 95.8%; in [8] it was 88.9%; in assay [9], 95%; in assay [10], 96.7%; in assay [11], 62.2%; in [12] it was 113%. The growth in assay [13] is 69.7%; in assay [14], 90.6%; in assay [15] it was 57.6%; in [16], 87.9%; in [17] it was 95.4%; in [18] it was 69%.
As for `CCOC(=O)CCC(=O)P(=O)(O)O`, the growth in assay [1] is 4.41% (active); in assay [2] it was 42.1%; in assay [3], 97.1%; in assay [4], 116%; in assay [5] it was 115%; in assay [6] it was 80.5%. In addition, the growth in assay [7] is 110%; in [8], 115%; in [9], 114%; in [10], 102%; in [11], 98.6%; in assay [12], 101%. Besides, the growth is 125% in [13]; 96.5% in [14]; 110% in assay [15]; 86.2% in assay [16]; 99.8% in [17]; 112% in [18].
Turning to `c1ccc(-c2nc(N3CCNCC3)c3oc(-c4ccccc4)nc3n2)cc1`, the growth is -1.84% (active) in assay [1]; -32.6% (active) in assay [2]; -25.1% (active) in assay [3]; -82% (active) in [4]; -88.2% (active) in [5]; -46% (active) in [6]. In addition, the growth in assay [7] is -88.8% (active); in assay [8], -53.4% (active); in [9], -60.7% (active); in [10] it was -48.8% (active); in assay [11], -41.9% (active); in [12], 106%. In addition, the growth in [13] was -93.9% (active); in assay [14], -77.7% (active); in assay [15], -62.3% (active); in assay [16], -31.7% (active); in assay [17], -87.5% (active); in [18], -75.4% (active).
Turning to `CC1=C2[C@@H](CC1)[C@]1(C)O[C@@](C(C)C)(C[C@H]1OC(=O)CO)[C@H]2OC(=O)CCCc1ccccc1`, the growth is 76.1% in assay [1]; 22.7% in [2]; 35.4% in [3]; 100% in assay [4]; 80% in assay [5]; 105% in assay [6]. Besides, the growth in [7] is 62.8%; in assay [8], 61.3%; in [9], -4.02% (active); in assay [10], 44.8%; in [11], 25.3%; in [12], 53.3%. The growth in assay [13] was 78.7%; in assay [14], 77.3%; in [15], 82.4%; in assay [16], 68.7%; in [17], 84%; in assay [18] it was 60.9%.
In the case of `C=CCn1c(SCC(=O)Nc2ccc(C(=O)/C=C/c3ccc(Cl)cc3)cc2)nnc1-c1ccc(Cl)c(Cl)c1`, the growth is 57% in assay [1]; -34.5% (active) in assay [2]; 75.6% in assay [3]; 90.5% in [4]; 86.7% in assay [5]; 85.7% in [6]. Also, the growth is 76.4% in assay [7]; 83.8% in [8]; 90.8% in [9]; 83.9% in assay [10]; 76.6% in [11]; 78% in assay [12]. Moreover, the growth in [13] is 37.9%; in [14], 90.9%; in assay [15], 19.7%; in assay [16], -71.5% (active); in assay [17], 95.9%; in assay [18], 85.2%.
